Results on 54 compounds are retold here after PubChem BioAssay AID504832 (National Center for Advancing Translational Sciences (NCATS), 2011).

Screen size: about 310,000 compounds; about 18,000 (5.8%) were called active. Inconclusive results (about 22%) are left out. Calls follow the shape of the dose curve; as a rule, active = well fitted inhibition curve with a large enough effect; inconclusive = small, poorly fitted or top-dose-only effect, or another doubt; inactive = no such curve, though single readings can be large or run the other way. Shown is part of a subset that was picked to be rich in actives. A call without a number means that no potency is given here.
Potency is read from the fitted curve at half-maximal effect.

A short description of the test: Primary qHTS for delayed death inhibitors of the malarial parasite plastid, 48 hour incubation. As to conditions: P. falciparum luciferase growth in erythrocytes; series mostly up to 28.7 µM. The procedure, abridged: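 Erythrocytes infected with P. falciparum carrying an integrated firefly luciferase reporter (2% hematocrit, 0.1% parasitemia final) were exposed to compounds in RPMI 1640 with 0.5% Albumax at 37 C, 5% CO2. Growth inhibition was scored as reduced luminescence.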
For orientation: qHTS replaces the single test concentration by a dilution series.
Turning to `COc1ccc(CCNC(=O)COC(=O)C2CC2C)cc1` (centres undefined), the Potency result was “inactive”.

As for `Cc1cc(-c2ccc(S(=O)(=O)N3CCN(c4cccc(C(F)(F)F)c4)CC3)s2)on1`, the Potency entry was “inactive”.

In the case of `CC(C)[C@@H]1COC(c2cccc(C3=N[C@H](C(C)C)CO3)c2)=N1`, the Potency entry was “inactive”.

On to `CCC(=O)c1ccc(OCC(=O)Nc2ccc3nc(C)sc3c2)cc1`, for which the Potency result is “inactive”.

Turning to `C#CCOCCOCCOCCNc1nc(N2CCN(C(=O)CCCCCCCCCCNC(=O)[C@H](CCCCN)n3cc(C)nn3)CC2)nc(N2CCN(C(=O)CCCCCCCCCCNC(=O)[C@H](CO)n3cc(CCCSC)nn3)CC2)n1`, the Potency is 0.586 µM (active).

In the case of `CCSc1nc2sc3c(c2c(=O)[nH]1)CC(C)(C)OC3`, the Potency entry was “inactive”.

Turning to `Cc1ccc(C(CNC(=O)Nc2ccccc2)N2CCN(C)CC2)cc1` (centres undefined), the Potency result was “inactive”.

Regarding `COc1ccc(NC(=O)C(=O)NCC(c2ccco2)N2CCc3ccccc3C2)cc1` (centres undefined), the Potency was 13.1 µM (active).

Turning to `CCC(C)(C)NC(=O)C(c1ccc(O)cc1)N(C(=O)Cn1nnc2ccccc21)c1ccc(NC(C)=O)cc1` (centres undefined), the Potency was 2.08 µM (active).

With `CN(CCc1ccccn1)C(=O)c1ccc(OC2CCN(CCc3ccccc3)CC2)cc1`, the Potency entry was “inactive”.

Consider `CCO[C@H]1OC(C(=O)N2CCCCCCC2)=C[C@@H](c2ccc(C(F)(F)F)cc2)[C@@H]1CCCO`, for which the Potency is 3.7 µM (active).

As to `Cc1ccc(NC(=O)NC(=O)c2ccccc2)cc1F`, the Potency entry was “inactive”.

Consider `O=C(Cc1ccccc1Cl)N1CCOCC1`, for which the Potency entry was “inactive”.

For `COc1cccc2sc(N(CCCN(C)C)C(=O)CCS(=O)(=O)c3ccccc3)nc12`, the Potency entry is “inactive”.

`Cc1nnc2n1N=C(c1ccccc1)CS2`: the activity change, negative = inhibition is 1.87% [at 0.00184 µM] (inactive).

Take `COc1cc(CCC(=O)N2CCN(c3ccccc3Cl)CC2)cc(OC)c1OC`: the activity change, negative = inhibition was 1.7% [at 0.00184 µM] (inactive).

As for `Cc1ccc(-c2nnn(CC(=O)N(CCO)C(C(=O)NC(C)(C)C)c3ccncc3)n2)cc1` (centres undefined), the Potency result is “inactive”.

In the case of `CN(c1ccccc1)S(=O)(=O)c1ccc2[nH]c(=O)[nH]c2c1`, the Potency entry is “inactive”.

With `COc1ccccc1NC(=O)CCN1CCN(c2ccc(Cl)cc2)CC1`, the Potency entry is “inactive”.

In the case of `CCOc1ccc(N2C(=O)CC(N(CCc3ccc(OC)c(OC)c3)C(=S)Nc3ccccc3)C2=O)cc1` (centres undefined), the Potency is 10.4 µM (active).

For `CCOC(=O)c1ccc(NC(=O)c2nc[nH]c2C(=O)NCc2ccccc2)cc1`, the Potency result is “inactive”.

Consider `COc1ccccc1/C=N\Nc1cc(C)nc(-n2nc(C)cc2C)n1`, for which the Potency is 1.65 µM (active).

For the compound `Cc1ccc(SCc2c(C(=O)N/N=C/c3cccnc3)nnn2-c2nonc2N)cc1`, the Potency result is “inactive”.

For `CC(C)(C)NC(=O)NC(=O)COC(=O)C1c2ccccc2Oc2ccccc21`, the Potency result is “inactive”.

Consider `O=C(CSc1ccc(-c2ccco2)nn1)Nc1cccc(F)c1`, for which the Potency entry is “inactive”.

On to `CC(=O)Nc1ccc(NC(=O)[C@@H](NC(=O)c2cccc(C)c2)C(C)C)cc1`, for which the Potency result was “inactive”.

For the compound `Cc1ccc(NC(=O)Nc2ccccc2)c(Br)c1`, the Potency result was “inactive”.

For the compound `CCOc1ccc2[nH]c(=O)c(C(c3nnnn3CCOC)N3CCOCC3)cc2c1` (centres undefined), the Potency result was “inactive”.

Take `COc1ccc(C(=O)NC2CC2)cc1OC1CCN(C/C=C/c2ccccc2)CC1`: the Potency entry is “inactive”.

Turning to `Cc1cccc(NC(=S)NCCc2ccc(Cl)cc2)c1C`, the Potency was 2.94 µM (active).

Turning to `COc1ccc(CN(C)C(=O)Cc2c[nH]c3ccccc23)c(OC)c1OC`, the activity change, negative = inhibition is 13.9% [at 0.00184 µM] (inactive).

As for `O=C1c2ccccc2S(=O)(=O)N1Cc1c(F)cccc1Cl`, the Potency entry was “inactive”.

Take `COC(=O)C1(C)NC(c2ccc(C)cc2)C2C(=O)N(c3ccc(F)cc3)C(=O)C21` (centres undefined): the Potency result is “inactive”.

Regarding `C#CCOCCOCCOCCNc1nc(N2CCN(C(=O)[C@H](CCCCN)n3cc(CCC(=O)O)nn3)CC2)nc(N2CCN(C(=O)[C@H](CCCCN)n3cc(CC(C)O)nn3)CC2)n1` (some centres undefined), the Potency entry was “inactive”.

For the compound `COc1ccc(/C=N/NC(=O)C2CC2)c(OC)c1OC`, the Potency entry was “inactive”.

For `O=C(c1ccncc1)N1CCN(S(=O)(=O)c2cccc([N+](=O)[O-])c2)CC1`, the Potency entry is “inactive”.

As for `COc1cc(S(=O)(=O)Nc2ncn[nH]2)ccc1Cl`, the Potency entry is “inactive”.

Take `COc1ccc(CN2CCN(C(=O)c3cc(C4CC4)nn3-c3ccccc3)CC2)cc1F`: the Potency was 8.28 µM (active).

In the case of `O=C(NC1CCCC1)C(c1ccc(Cl)cc1)N(C(=O)c1csnn1)C1CC1` (centres undefined), the Potency result is “inactive”.

In the case of `O=C(NCCC1CCCCN1S(=O)(=O)c1ccccc1)C(=O)NCC1CCCO1` (centres undefined), the Potency result is “inactive”.

Consider `Cc1ccccc1NC(=O)CCNS(=O)(=O)c1ccc2[nH]c(=O)oc2c1`, for which the Potency result is “inactive”.

As to `S=c1[nH]ccn1-c1ccc(Cl)cc1`, the Potency entry is “inactive”.

In the case of `OCC[C@H]1C[C@@H](O)[C@H](O)[C@]2(OCCCc3ccccc32)O1`, the Potency result was “inactive”.

For the compound `COc1ccc(N2CCN(C(c3cc4ccc(C)cc4[nH]c3=O)c3nnnn3C3CCCC3)CC2)cc1` (centres undefined), the Potency was 1.85 µM (active).

Consider `COC(=O)c1ccccc1NC(=O)Cn1nc(C(F)(F)F)c2c1CCC2`, for which the Potency result is “inactive”.

Consider `COC(=O)c1ccc(CSc2ccc3nnc(-c4ccccc4)n3n2)o1`, for which the Potency was 10.4 µM (active).

In the case of `COc1ccc(N(CC(=O)N2CCCCCC2)S(=O)(=O)c2ccccc2)cc1`, the Potency entry is “inactive”.

With `Cc1cccc(Nc2nnc(SCC(=O)c3c(N)n(C4CC4)c(=O)[nH]c3=O)s2)c1C`, the Potency was 11.7 µM (active).

On to `Cc1cc(CN(C)C(=O)c2cc(COc3ccc(C)c(C)c3)on2)n[nH]1`, for which the Potency result was “inactive”.

Regarding `CCCn1c(SCC(=O)N2CCc3ccccc32)nnc1-c1ccncc1`, the Potency entry was “inactive”.

`COc1ccccc1N(C(=O)Cn1nnc2ccccc21)C(C(=O)NCc1ccco1)c1ccc(C)o1` (centres undefined): the Potency was 13.1 µM (active).

As for `COCCCNC(=O)[C@H]1N2C(=O)c3ccccc3C2SC1(C)C` (some centres undefined), the Potency entry was “inactive”.

For the compound `CCN1CCN(c2ccc([N+](=O)[O-])cc2C#N)CC1`, the Potency is 4.15 µM (active).

Turning to `CNC(=O)NC(=O)C(C)N1CCN(C/C=C/c2ccccc2)CC1` (centres undefined), the Potency entry was “inactive”.
